The source made the active and inactive calls. How the source made its calls: active means hit-call score of the fitted dose curve at least 0.9, where 1 is the maximum; inactive means score below 0.9.

The term AC50 denotes the concentration giving half of the maximal activity seen.

This test is described as follows: CCTE_Shafer_MEA_acute_synchrony_index: CCTE's Neural Acute Assay for Synchrony, Shafer Lab (AID 2284027).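 Further: fitted for loss of signal so actives lower synchrony relative to DMSO.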 How it is done: CCTE_Shafer_MEA_acute assay is conducted using Axion Biosystems 48 well microelectrode array (MEA) plates and Maestro recording system. Each well of the MEA plate contains a grid of 16 microelectrodes embedded in the culture surface. Electrically active cells, such as neurons, can be cultured over the electrodes, and electrical activity in these cells can be recorded extracellularly. The spontaneous firing of neurons is captured from each electrode on a microsecond timescale providing both temporally and spatially precise data. […] The CCTE_Shafer_MEA_acute assay uses primary cultures of rat cortical neurons. As these cultures mature over time, neural networks develop functional activity and form cohesive networks in which electrical activity can be highly coordinated. Baseline 40-minute recordings are made on days post-plating 13 or 15, followed by a secondary 40-minute recording after chemical exposure.CCTE_Shafer_MEA_acute_synchrony_index is a component of the CCTE_Shafer_MEA_acute assay. It measures the synchrony of the neural network as a unitless measure between 0 (low synchrony) to 1 (high synchrony) during a recording in a microelectrode array (MEA) using Axion Biosystems Maestro 768 channel amplifier with the AxIS adaptive spike detector. The recordings before and after chemical treatment are used to calculate a percent change in the synchrony index in each well.Data from the assay component CCTE_Shafer_MEA_acute_synchrony_index was analyzed into 1 assay endpoint. This assay endpoint, CCTE_Shafer_MEA_acute_synchrony_index, was analyzed in the negative analysis fitting direction relative to DMSO as the negative control and baseline of activity. Using a type of functional reporter, gain or loss-of-signal activity can be used to understand electrical activity.
Spontaneous activity in the cortical cultures was recorded using an Axion Biosystems Maestro 768 channel amplifier and Axion Integrated Studios (AxIS) v1.8 (or later) software. The amplifier recorded from all channels simultaneously (gain = 1200 x; sampling rate = 12.5 kHz/channel): raw signals were filtered with a Butterworth band-pass filter (300-5000 Hz), which filters out slower local field potentials leaving only fast potentials, i.e., "spikes", arising from extracellular currents associated with action potentials (Pine 2006; Wheeler and Nam 2011). On-line spike detection of filtered signals was conducted with the AxIS adaptive spike detector, using a threshold of 8x the root mean squared (rms) noise on each channel. Any electrodes with rms noise levels greater than 5 uV were grounded (e.g., no data were recorded). Once grounded, an electrode was grounded for the duration of the experiment. All recordings were conducted at 37 C. Wells were deemed usable if on the day of the exposure >/= 10 electrodes were active (defined as >/= 5 spikes/min). On DIV 13 or 15, a minimum of three wells from one cortical culture preparation were treated with each compound (0.03-40 uM). Prior to recording baseline activity, each mwMEA plate was placed in the Maestro at 37 C and allowed to sit for 20 min while firing rates stabilized. Baseline activity (40 min) was recorded before the addition of each compound. An additional 40 min of spontaneous activity was recorded in the presence of each compound. Changes in network parameters relative to baseline were assessed following compound treatment.
With `CP(=O)(O)CCC(N)C(=O)O` (stereo not given), the call was inactive.
`COc1ccc(CO)cc1`: the concentration at half-maximal activity (AC50) is 3.81 µM (active).
Consider `CP(=O)(O)CC[C@H](N)C(=O)O`, for which the result was inactive.
For the compound `O=[N+]([O-])O`, the compound was classed as inactive.
In the case of `c1cc[n+]2c(c1)-c1cccc[n+]1CC2`, the compound was classed as inactive.
Regarding `O=c1c2ccccc2c(=O)c2c1cc(Cl)c1[nH]c3c([nH]c12)c(Cl)cc1c(=O)c2ccccc2c(=O)c13`, the compound was called inactive.
Regarding `CC1(C)[C@@H](C=C(Cl)Cl)[C@@H]1C(=O)O[C@@H](C#N)c1ccc(F)c(Oc2ccccc2)c1`, the AC50 was 0.512 µM (active).
Consider `[Cd+2].[Cl-].[Cl-]`, for which the outcome was inactive.
With `CC1(C)[C@H](C(=O)O[C@H](C#N)c2cccc(Oc3ccccc3)c2)[C@@H]1C=C(Br)Br`, the AC50 is 0.866 µM (active).
On to `Cc1ccc(OP(=O)(Oc2ccc(C)cc2)Oc2ccc(C)cc2)cc1` (tested in a mixture with another compound), for which the AC50 is 6.01 µM (active).
On the same count and under the same terms, the result for `CC1(C)[C@H](C=C(Cl)Cl)[C@@H]1C(=O)O[C@@H](C#N)c1cccc(Oc2ccccc2)c1` reads 1.39 µM (active); that for `CCCC[N+](CCCC)(CCCC)CCCC`, 9.18 µM (active).
`O=C(O)CNCP(=O)(O)O`: the result was inactive.
As for `C#CCN(C)[C@H](C)Cc1ccccc1`, the compound was called inactive.
With `Oc1ccc(C2(c3ccc(O)cc3)c3ccccc3-c3ccccc32)cc1`, the AC50 was 25.4 µM (active).

(Values after PubChem BioAssay (EPA / NIEHS).)
